# In PubChem BioAssay AID686978 (National Center for Advancing Translational Sciences (NCATS), 2013):
# Among all 420,000 compounds or so, about 64,000 (15%) were called active. Roughly 27% stayed inconclusive and do not appear here. A selection follows. A number with no mark means an inactive call. Calls follow the shape of the dose curve; as a rule, active = well fitted inhibition curve with a large enough effect; inconclusive = small, poorly fitted or top-dose-only effect; inactive = flat fitted curve, though single readings scatter.
# Test: qHTS for Inhibitors of human tyrosyl-DNA phosphodiesterase 1 (TDP1): qHTS in cells in absence of CPT; also: nearly all actives have a fitted effect of over 55% in size
# Settings: DT40 Tdp1-/- hTDP1 cells, no CPT, ATP luminescence, 48 h; activity change, negative = growth inhibition: at 46.2 µM (top of the series)
# Summary of the method: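 Growth of hTDP1-complemented DT40 Tdp1-knockout cells is measured by ATP luminescence after at least 48 hr compound exposure at 37 °C, with DMSO substituting for the 20 nM CPT used in the parallel screen.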
# % is scaled to controls: 0 for no effect and ±100 for the full control effect; potency is read from the fitted curve at half-maximal effect.
Structure (SMILES),"activity change, negative = growth inhibition [%]",Potency
CCCCN(CC)C(=S)Nc1ccc2nc3n(c(=O)c2c1)CCCCC3,-23.6,–
O=C1NC(=O)C(CCc2ccccc2)(c2ccccc2)N1 (configuration not stated),-19.1,–
Cc1ccc(CCn2c3c(c4ccccc42)CN(C)CC3)cn1,-10.9,–
CCc1ccc(NC(=O)CS(=O)CC(=O)NCCCc2ccccc2)cc1 (configuration not stated),-20,–
O=C(CN1CCC(O)(c2cccc(C(F)(F)F)c2)CC1)NCCc1ccccc1,–,11.6 µM (active)
CCOc1ccc(CN2CCN(Cc3ccc4cc(F)ccc4n3)CC2CCO)cc1 (configuration not stated),–,25.9 µM (active)
CCOc1cc(/C=N/NC(=O)CN2CCCCC2)ccc1O,–,inactive
CC1=C(C(=O)OC(C)(C)C)C(c2ccc(Br)cc2)NC(=O)N1CCCC(=O)O (configuration not stated),-1.02,–
CC(C)c1ccc(NS(=O)(=O)c2ccc3[nH]cc(C(=O)NC4CCCC4)c(=O)c3c2)cc1,-18,–
Cc1ccccc1NC(=O)c1cc2c([nH]c1=O)CC(C)(C)CC2=O,1.54,–
O=C(Cn1[nH]c(=O)c2ccccc2c1=O)Nc1cccc(-c2nnc3n2CCCCC3)c1,-11.3,–
COc1ccc(NC(=S)N2CCC(NC(=O)c3cccc(F)c3)CC2)cc1,-22.5,–
O=C1CS(=O)CN1c1ccc(Oc2ccccc2)cc1 (configuration not stated),-20.1,–
C[C@H](CO)N1C[C@H](C)[C@H](CN(C)C(=O)Nc2ccc3c(c2)OCO3)Oc2ncc(Br)cc2C1=O,-3.88,–
O=C(Nc1ccn(Cc2ccc(F)cc2)n1)c1ccncc1,–,11.6 µM (active)
O=C(NCCCNCc1ccccc1)c1ccc(/C=N/O)nc1,3.22,–
Cc1cc2c(c(=O)n1Cc1ccco1)C(c1ccccc1)C(C#N)=C(N)O2 (configuration not stated),-6.25,–
O=C(CSc1nc(C2CC2)nc2ccccc12)Nc1ccc2c(c1)OCCO2,–,20.6 µM (active)
O=C(Cn1nc(C(F)(F)F)c2c1CCC2)NCc1ccc(F)cc1,-16.4,–
COc1ccccc1Cc1c(-c2ccc(Cl)cc2)nc2c3ccccc3ccn12,–,20.6 µM (active)
O=C(O)CSCNC(=O)CC12CC3CC(CC(C3)C1)C2,-7.57,–
O=C(Cc1ccccc1)NNC1CC(=O)N(c2ccc(Br)cc2)C1=O (configuration not stated),-2.99,–
CCC(C)(C)C1CCC(=NNC(=O)c2ccc(Br)o2)CC1 (configuration not stated),-31.9,–
COC(=O)C[C@H]1C=C[C@@H](NS(=O)(=O)c2ccc(C)cc2)[C@@H](CO)O1,1.99,–
CCOCCCNC(=S)N1CCC(NC(=O)C2CCCCC2)CC1,23.4,–
O=C(Nc1ccc(N2CCOCC2)nc1)c1c(F)cccc1F,-8.61,–

Structure (SMILES),"activity change, negative = growth inhibition [%]",Potency
Cc1ccc2nc(Nc3ccccc3O)nc(-c3ccccc3)c2c1,-8.65,–
CCOc1ccc(NC(=O)C2CC(=O)N=C(N)S2)cc1 (configuration not stated),-4.41,–
COC(=O)c1c(NC(=O)C2CC(C)=C(C)CC2C(=O)O)sc2c1CCCCC2 (configuration not stated),-17.4,–
COc1ccc2c(c1)CCCO[C@]21O[C@H](CCO)C[C@H](O)[C@H]1O,-4.91,–
CC(=O)Nc1nc(C)c(Cc2ccccc2)c(=O)[nH]1,3.66,–
COc1ccc(-c2nc3cnc(N(C)C)nc3n(Cc3cccs3)c2=O)cc1,31.8,–
CCCCCC1CCC(c2nnc(SCC(C)=O)o2)CC1 (configuration not stated),-4.37,–
CS(=O)(=O)Nc1ccc(C2=NN(S(C)(=O)=O)C(c3cccs3)C2)cc1 (configuration not stated),6.29,–
COCCn1c(=O)c(CCc2ccccc2)nc2cncnc21,22.6,–
C=CCOC(=O)C1=C(C)N=C2SCCC(=O)N2C1/C=C/c1ccccc1OC (configuration not stated),-1.5,–
CC(=O)N1CCN(CC(c2ccccc2)c2ccccc2)CC1,-19.7,–
CN(C)CCCN(Cc1cc2cc3c(cc2[nH]c1=O)OCCO3)C(=O)NC1CCCCC1,-27.3,–
Cn1c(=O)c2c(nc(NCCNC(=O)c3ccco3)n2Cc2ccccc2F)n(C)c1=O,–,18.4 µM (active)
O=C1CC(c2ccccc2)C(c2ccccc2)=NN1 (configuration not stated),-23.2,–
CSCCC(NC(=O)COc1ccccc1)C(=O)OCc1ccc(Cl)cc1 (configuration not stated),-13.5,–
O=C(Cc1ccccc1)NC(=S)Nc1ccc(N2CCCCC2)cc1,–,23.1 µM (active)
CCCCN1CC(C)(C)[C@H](CC(=O)Nc2ccc(Br)cc2)C1=O,–,16.4 µM (active)
Cc1ccc(C(=O)N2CC(=O)Nc3ccccc32)o1,0.857,–
CC(=O)C1C(c2cccc(Oc3ccccc3)c2)NC(=O)NC1(O)C(F)(F)F (configuration not stated),-25.6,–
CCN(CC)S(=O)(=O)c1ccc(N(C)CCc2ccc(OC)c(OC)c2)nc1,–,20.6 µM (active)
Cc1nc(CN(C)C(=O)CC2C(=O)NCCN2Cc2ccc(F)cc2)cs1 (configuration not stated),-2.58,–
Cc1ccc(OCC(=O)N/N=C/c2ccncc2)cc1,-27.9,–
COc1ccc(Br)cc1C(=O)NC(=S)Nc1cc(-c2nc3ccccc3[nH]2)ccc1C,–,14.6 µM (active)
COCCCn1c(SCC(=O)NC2CCCC2)nnc1-c1ccccc1,-0.642,–
CSC1=NCCN1C(=O)Cc1cccc2ccccc12,8.2,–
O=C(CC1SCCNC1=O)Nc1ccc(Cl)c(Cl)c1 (configuration not stated),6.06,–

Structure (SMILES),"activity change, negative = growth inhibition [%]",Potency
O=C(CCCCn1c(=O)[nH]c2ccccc2c1=O)NCc1ccc2c(c1)OCO2,-26.8,–
CC(C(=O)NC1CCCC1)N(c1ccc(Oc2ccccc2)cc1)S(C)(=O)=O (configuration not stated),-1.2,–
O=C(OCCOc1ccccc1F)c1cc(S(=O)(=O)N2CCOCC2)ccc1F,-13.6,–
Fc1c(F)c(C(F)(F)F)c(F)c(F)c1N1CCN(c2ccc3nnc(C(F)(F)F)n3n2)CC1,–,23.1 µM (active)
COc1ccc(C/C(N)=N/OC(=O)c2ccco2)cc1OC,-29.2,–
O=c1c([N+](=O)[O-])cccn1Cc1ccc(F)cc1Cl,–,20.6 µM (active)
COC(=O)c1ccc(NC(=O)CSc2nnc(-c3ccncc3)n2C)cc1,-0.574,–
CCOC(=O)c1[nH]c(C)c(CCC(=O)NCc2ccccc2C)c1C,-8.09,–
O=C(c1ccccn1)c1ncc(C(F)(F)F)cc1Cl,0.458,–
CN(C(=O)CN1C(=O)CCSc2ccc(S(=O)(=O)N3CCCC3)cc21)c1ccccc1,22.2,–
CCOc1ccc(CN(Cc2ccco2)C(c2cccs2)c2nnnn2C(C)(C)C)cc1 (configuration not stated),–,16.4 µM (active)
CCN1C[C@@H]2[C@@H]3C(=O)N(Cc4ccccc4)C(=O)[C@@H]3[C@](Cc3ccccc3)(C(=O)OC)N2C1=NC1CCCCC1,–,16.4 µM (active)
CC(CNC(=O)c1ccc(N)cc1)NC(=O)c1ccc(N)cc1 (configuration not stated),-21,–
COC(=O)c1ccc(S(=O)(=O)N2CCc3ccccc3C2)cc1,-27.5,–
CC(C)(O)C1=C[N+](=O)CC=C1,-3.03,–
COc1ccc(CCCNC(=O)C2Cc3c(-c4cccc(C(N)=O)c4)ccnc3O2)cc1 (configuration not stated),–,16.4 µM (active)
Cn1ncc([N+](=O)[O-])c1C(=O)Nc1cc(Cl)ccc1Cl,-5.68,–
Oc1ccccc1CN1CCN(C(c2ccccc2)c2ccccc2)CC1,–,16.4 µM (active)
CCOC(=O)c1cc(-c2ccc(F)cc2)n(CC(=O)NCc2ccccn2)c1C,-1.43,–
Cn1c2c(c(=O)n(C)c1=O)[C@@H]1c3c(ccc4ccccc34)OC[C@@H]1CO2,10.5,–
COc1cccc(-c2cc3nc(NCc4ccccc4OC)n(C)c(=O)c3s2)c1,–,20.6 µM (active)
O=C(COC(=O)C1CCCCC1)Nc1ccc([N+](=O)[O-])cc1,-8.96,–
Cc1cccc(N=C2SC(C)CN2C(=O)CN2C(=O)NC3(CCCC3)C2=O)c1 (configuration not stated),-6.89,–
Cc1ccc(C(=O)OC(C)CN2CCOCC2)cc1 (configuration not stated),-22,–
CC(C)=CCc1ccc(O)c(=O)cc1C(C)C,–,20.6 µM (active)
CCN(CC)c1ccc(/C=N/NC(=O)CNC(=O)c2cccnc2)cc1,17.6,–

Structure (SMILES),"activity change, negative = growth inhibition [%]",Potency
COc1ccc(CN2CCCC(C(=O)N3CCCCC3)C2)cc1 (configuration not stated),-15.9,–
Cc1ccccc1CNC(=O)CSc1nnc(C)c2c(C)n(-c3ccccc3)nc12,-24.4,–
O=C(COC(=O)CCc1nc2ccccc2c(=O)[nH]1)Nc1ccc(N2CCOCC2)cc1,-20.7,–
Cn1cccc1/C=N/NC(=O)c1ccc(OC(F)(F)C(F)F)cc1,-7.72,–
Cc1cc(OCC(=O)NCC(O)c2ccccc2)c2c(C)c(C)c(=O)oc2c1 (configuration not stated),-21.4,–
COc1ccc(CNC(=O)C2CCN(C(=O)c3ccccc3)CC2)cc1,11.3,–
CCOC(=O)N1CCC(NC(=O)c2ccc3nc(N4CCOCC4)sc3c2)CC1,-11,–
Cc1noc(C)c1/C=N/Nc1ccc2ccccc2n1,7.72,–
Cc1cn(COC/C=C/c2ccccc2)c(=O)[nH]c1=O,-2.88,–
COc1ccc(/C=N/Nc2cc(N3CCOCC3)nc(C)n2)c(OC)c1,–,20.6 µM (active)
Cc1c(C(=O)NCCN2C(=O)S/C(=C\c3cccs3)C2=O)cccc1[N+](=O)[O-],-0.412,–
CS(=O)(=O)N(Cc1ccccc1Cl)c1ccc(C(=O)NCc2cccnc2)cc1,–,14.6 µM (active)
COc1ccccc1CCNS(=O)(=O)c1cc2c3c(c1)C(C)C(=O)N3CCC2 (configuration not stated),–,2.91 µM (active)
Cc1cccc(NC(=S)NC(=O)c2ccc(Br)o2)c1,-27.5,–
CC(C)Cc1nnc(NC(=O)CCC(=O)Nc2ccc3cn[nH]c3c2)s1,1.32,–
COc1cccc2c1C(=O)c1c(O)c3c(c(O)c1C2=O)CC(O)(C(C)=NNC(=O)c1ccc(Cl)c(Cl)c1)CC3OC1CC(N)C(O)C(C)O1 (configuration not stated),–,0.164 µM (active)
COc1cc(CN(C)Cc2nc3cc(C(F)(F)F)ccc3c(=O)[nH]2)ccc1OC(F)F,–,18.4 µM (active)
Cc1ccc2nc(N3CCN(C(=O)c4ccco4)CC3)sc2c1,-28.4,–
CC1=C(C)CC(C(=O)NC(C)CCc2ccccc2)C(C(=O)O)C1 (configuration not stated),-0.273,–
NC(=O)C1CCN(C(=O)c2ccc(-c3ccccc3)cc2)CC1,-2.77,–
Nc1nnnn1CC(=O)N/N=C/c1ccc(-c2cccc(Cl)c2)o1,-20.2,–
OCCN1CCOCCOCCN(CCO)CCN(CCO)CC1,-4.43,–
CN(c1ccccc1)S(=O)(=O)c1cc(C(=O)OCC(=O)N2CCN(C(=O)c3ccco3)CC2)ccc1Cl,–,23.1 µM (active)
Cc1ccc(S(=O)(=O)NNC(=S)NC(C)(C)C)cc1,-10.7,–
